Compound activity deposited in PubChem by several laboratories.
SARS 3CLpro inh = SARS-CoV 3CLpro protease inhibition; P0C6X7; recombinant SARS-CoV 3CLpro, quenched FRET peptide cleavage; inhibition, % at 6 µM; 290,000 tested, 0.14% active; AID 1706; in the data active means inhibition above about 12%
BJeLR viability = kills HRASV12-expressing BJeLR cells | 300,000 tested, 0.17% active | BJeLR (HRASV12) viability, CellTiter-Glo ATP luminescence, 48 h | inhibition, % (concentration not given with the values) | AID 1554; in the data active means inhibition above about 50%
VHR inh abs = inhibitors of human VHR1 phosphatase (DUSP3) | P51452 | recombinant VHR phosphatase, pNPP absorbance | 290,000 tested, 0.52% active | inhibition, % at 13.3 µM; in the data active means inhibition above about 50%
Target sequence (P51452 whole entry, looked up): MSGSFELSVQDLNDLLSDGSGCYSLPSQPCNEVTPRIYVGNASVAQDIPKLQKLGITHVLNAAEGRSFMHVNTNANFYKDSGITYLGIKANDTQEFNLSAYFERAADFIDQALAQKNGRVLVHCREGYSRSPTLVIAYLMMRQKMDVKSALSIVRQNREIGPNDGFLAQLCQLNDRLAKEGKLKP
PrPC surface inh = cell surface PrPC inhibition, primary TR-FRET screen. P04156. TR-FRET read-out. inhibition, % at 13.8 µM. 370,000 tested, 0.43% active. AID 720596; in the data active means inhibition above about 24%
Numbers stand for hits; . = inactive; / = no result given; ! = repeats disagree. Compounds with a hit are over-represented: about 1.1% of the library has one in this group of screens.

SMILES | SARS 3CLpro inh | BJeLR viability | VHR inh abs | PrPC surface inh
CC(OC(=O)CCN=C1NS(=O)(=O)c2ccccc21)C(=O)Nc1ccc(F)c(F)c1F (stereo unspecified) | / | . | / | .
NC(c1csc(Nc2ccc(C(=O)NCCO)cc2)n1)C1CCCCC1 (stereo unspecified) | / | / | / | .
COCCN(C(=O)c1cc(CN2C(=O)c3ccccc3C2=O)ccc1OC)c1c(N)n(CC(C)C)c(=O)[nH]c1=O | / | / | / | .
CC(=O)c1cccc(S(=O)(=O)N(Cc2cc3cc4c(cc3[nH]c2=O)OCCO4)CC2CCCO2)c1 (stereo unspecified) | . | . | . | .
COc1ccccc1-[n+]1c(C)cc(/C=C2\Sc3ccccc3N2C)cc1C | . | 73 | . | .
CC(C)(C)C(=O)Nc1ccc(C(=O)COC(=O)c2ccccn2)cc1 | / | / | / | .
CCC(C)c1ccc(OCC(=O)Nc2ccc3c(c2)C(=O)NC3=O)cc1 (stereo unspecified) | . | . | . | .
O=C(CNC(=O)OCc1ccccc1)NC1CCCCCC1 | . | . | 53.0 | .
CS(=O)(=O)N1CCN(c2ccc([N+](=O)[O-])c(NCc3ccc(Cl)cc3)c2)CC1 | . | . | 89.6 | .
Cc1ccc(S(=O)(=O)N2CCc3ccccc3C2)cc1 | . | . | 52 | .
CCCc1cc(=O)oc2cc(OCC(=O)NCc3cccs3)ccc12 | . | . | . | .
COc1ccc(-c2nnc(SCC(=O)Nc3ccc(C)cc3)n2C)cc1 | . | . | . | .
O=Nc1c2cc(-c3ccccc3)[nH]nc-2c2ccccc12 | . | 68.7 | . | .
CC(C)(C)c1csc(NC(=O)Cc2cccs2)n1 | . | . | . | .
Nc1ccn([C@@H]2O[C@H](C(=O)N[C@H](Cc3ccccc3)C(=O)NCC(F)(F)F)[C@@H](O)[C@H]2O)c(=O)n1 | / | / | / | .
Nc1c2ccccc2nc2ccccc12 | . | 89! | . | .
CC(C)c1ccc(NC(=O)CCNC(=O)N2CC(=O)Nc3ccccc32)cc1 | . | . | 51 | .
CCc1ccccc1NC(=O)c1cc(S(=O)(=O)N2CCc3ccccc32)cn1C | . | . | . | .
COc1ccc(NCc2cccnc2)cc1 | . | . | . | .
COc1ccccc1/C=C\C(=O)NCC(=O)N/N=C/c1ccc(O)cc1O | . | . | 56 | .
Cc1ccc(NC(=O)Nc2cccnc2)cc1Cl | 21.3 | . | . | .
C=CCN1C(=O)[C@@H](CC(=O)NCc2cccc3ccccc23)[C@]2(C(=O)OCC)CCCCC/C=C/12 | / | / | / | .
O=C(CCc1ccccc1)Nc1ccccc1 | . | . | . | .
CCC1Oc2ccc(C)cc2N(CC(=O)NCCCN2CCCCC2C)C1=O (stereo unspecified) | . | . | 57.9 | .
O=C(CCNC(=O)OCc1ccccc1)NC1CCCCC1 | . | . | . | .
SMILES | SARS 3CLpro inh | BJeLR viability | VHR inh abs | PrPC surface inh
Cc1cccc(-c2cc3c(N=O)c4ccccc4c-3n[nH]2)c1 | . | . | . | .
O=C(NCCc1ccccc1F)C1CCCN(c2nc3ccccc3s2)C1 (stereo unspecified) | . | . | . | .
CC(=O)c1cccc(OCc2cc(C(=O)N(C)Cc3cnccn3)no2)c1 | . | . | 50 | .
O=S(=O)(c1ccc2c(c1)C(=NO)c1cc(S(=O)(=O)N3CCCCC3)ccc1-2)N1CCCCC1 | . | 95 | . | .
O=C(CN1CCN(c2ccc(O)cc2)CC1)Nc1cc(S(=O)(=O)N2CCCCC2)ccc1Cl | . | . | 56 | .
Cc1ccc(N2C(=O)C3C4C=CC(CC4)C3C2=O)c([N+](=O)[O-])c1 (stereo unspecified) | . | . | 55 | .
Clc1ccccc1Nc1nnc(-c2ccncc2)s1 | . | 85 | . | .
NC(=S)N/N=C1\CC(n2nnnc2-c2ccccc2)C2COC1O2 (stereo unspecified) | . | . | . | .
O=C(Nc1ccn(Cc2c(F)c(F)cc(F)c2F)n1)c1ccc(COc2ccccc2Cl)cc1 | . | . | . | /
N#CC1=C2SCN(Cc3ccccc3)CN2C(=O)CC1c1ccc2c(c1)OCO2 (stereo unspecified) | . | . | . | .
CCC(C)[C@H](NC(=O)N1CC(=O)Nc2ccccc21)C(=O)Nc1nccs1 (stereo partly specified) | . | . | 52 | .
COc1ccc(-c2cc(C(=O)Nc3ccc(F)cc3F)no2)cc1 | . | . | 54.7 | .
CCCc1cc(=O)oc2cc(OCC(=O)Nc3ccc(S(N)(=O)=O)cc3)ccc12 | . | . | 57 | .
CCOC(=O)c1c(NC(=O)CSc2nnc(-c3ccccc3)o2)sc(C(C)=O)c1C | . | . | . | .
CC1=C(C(=O)N(C(C)C)C(C)C)CC(CC(=O)NC(c2ccccc2)c2ccccc2)C(=O)N1CCCN1CCCC1=O (stereo unspecified) | / | / | / | .
Cc1ccc(Nc2nc(-c3c(C)nc4ccccn34)cs2)cc1 | . | . | . | 39
O=C(O)/C=C\C(=O)Nc1ccc(N2CCN(c3cccc(Cl)c3)CC2)cc1 | . | . | 57.4 | .
COc1cccc(OCC(=O)O/N=C(\N)c2ccncc2)c1 | . | . | . | .
COC(=O)[C@]12C[C@H](CC(=O)NCCc3ccccc3OC)C(=O)N(Cc3ccc(Cl)cc3Cl)C1=C[C@H](COCc1ccccc1)O[C@@H]2C | / | / | / | .
Cc1cc(NC(=O)CCN2CCCCC2)ccc1Br | . | . | . | .
COc1ccc(S(=O)(=O)N2CCOCC2)cc1NC(=O)CCNC(=O)c1ccc(Br)cc1 | / | 107.9 | / | .
COC(=O)c1sc(S(=O)(=O)Nc2c(C)nn(C)c2C)c(C(=O)OC)c1C | / | / | / | .
Cc1ccc(CN2C(=O)/C(=C\c3ccc(C(=O)NCc4cccnc4)cc3)Oc3ccccc32)cc1 | . | 113.4 | . | .
O=C(OCC#CCSc1nnc(-c2cccc(F)c2)o1)c1ccc(F)cc1 | / | / | / | .
O=C(Nc1nnc(-c2ccc3c(c2)CCCC3)o1)C1COc2ccccc2O1 (stereo unspecified) | . | . | 50 | .
SMILES | SARS 3CLpro inh | BJeLR viability | VHR inh abs | PrPC surface inh
Cn1c(SCC(=O)Nc2ccc(NC(=O)c3ccccc3)cc2)nnc1-c1ccncc1 | . | . | 52 | .
O=[N+]([O-])/C=C/c1c(OCc2ccccc2)ccc2ccccc12 | . | 81 | . | /
COc1ccc(-n2ccc(=O)c(C(=O)Nc3ccc(S(=O)(=O)Nc4nccs4)cc3)n2)cc1 | . | . | 58 | .
CS(=O)(=O)c1sc(C#N)c2c1C(=O)CC(c1ccccc1)C2 (stereo unspecified) | . | . | . | 51
CC(C)(C)c1nnc(N/N=C/c2ccccc2O)n(N)c1=O | . | 62 | . | .
COc1ccc(N(CC(=O)NCCSc2ccccn2)S(=O)(=O)c2ccccc2)c(OC)c1 | . | . | . | .
CCCCCCCCN1C(=O)[C@@H](CC(=O)N2CCN(C(=O)c3ccco3)CC2)C[C@@]2(C(=O)OC)C1=C[C@H](C(C)C)O[C@@H]2C1CC1 | / | / | / | .
Cc1ccc2c(c1)N(CC(=O)NCCCN1CCCCC1C)C(=O)c1cccnc1O2 (stereo unspecified) | . | . | . | .
